Measurements: PubChem BioAssay (NCI)
Compounds without any hit were thinned out: in the full panel of roughly 79,000, 15% have a hit. A number with no mark means an inactive call. Activity calls are given as the source filed them. No stated cut-off is given here; in the data, active means growth inhibition above about 70%; inactive means the rest.

Assay: NCI Yeast Anticancer Drug Screen. Data for the sgs1 mgt1 strain (AID 161);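 further: 0% = growth of cultures given vehicle only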
Settings: S. cerevisiae sgs1 mgt1 strain, at 50.0 µM (retest, dose inferred, filed as 5.0), hits give high values
Procedure, shortened: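 Mutant yeast exposed to compound; growth scored against vehicle-only wells.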

Row | SMILES | growth inhibition
1 | Nc1ncnc(N2CCOCC2)c1N | 0%
2 | CN(C)c1ccc2c(NCCCCCCNc3ccnc4cc(N(C)C)ccc34)ccnc2c1 | 98% (active)
3 | CC(C)N=Cc1cc(Br)cc(Br)c1O.CC(C)N=Cc1cc(Br)cc(Br)c1O.[Co] | 99% (active)
4 | O=C1c2ccc(O)cc2C(=O)c2c1ccc(O)c2O | 96% (active)
5 | COc1cc2c[n+](C)c3c4cc(OC)c(OCc5ccccc5)cc4c(OCc4ccccc4)cc3c2cc1OC | 94% (active)
6 | O=C(Nc1ccc(Cl)cc1)OCC1C2C=CC(C2)C1CO (stereo not given) | 97% (active)
7 | Cn1nc(-c2ccccc2NC(=O)C(F)(F)F)c(=O)n(C)c1=S | 25%
8 | OCc1c2c(cc3c1CC1(C3)Cc3cc4c(c(CO)c3C1)CCC4)CCC2 | 98% (active)
9 | O=C(C[n+]1ccccc1)N=N/C(C(=O)Nc1c(Cl)c(O)c2ccccc2c1O)=C1/C(=O)Oc2cc(O)ccc2C1=O | 98% (active)
10 | Cc1cc(Cl)c(O)c(-c2cc(-c3ccccc3O)c(C#N)c(N)n2)c1 | 80% (active)
11 | CCCCNc1ncc(OCC)c(NCCCC)n1 | 4%
12 | C#CCCCCCOC(=O)c1cc([N+](=O)[O-])cc([N+](=O)[O-])c1 | 99% (active)
13 | C=C(C)C1(C(=O)OCC(Cl)(Cl)Cl)NC(=O)C(NC(=O)COc2ccccc2)=CO1 (stereo not given) | 56%
14 | Cc1ccc(SCC#CC#CCS(=O)c2ccc(C)cc2)cc1 (stereo not given) | 99% (active)
15 | CCCCCCCCCCCCCCCC1C(N)C(=O)N(C)N1C (stereo not given) | 95% (active)
16 | O=c1c(O)cc2c(O)oc3c(=O)c(O)c(O)c4c(O)oc1c2c43 | 90% (active)
17 | CCCCN(CCCC)CCNc1ccc(NS(=O)(=O)c2ccccc2)c2sc3ccccc3c(=O)c12 | 96% (active)
18 | CCOC(=O)CC(N)CC(=O)OCC | -64%
19 | O=c1cc(Cl)c(Cl)nn1-c1ccccc1 | 71% (active)
20 | CC(=O)Nc1ccc(-c2ccccc2)cc1[N+](=O)[O-] | 0%

Row | SMILES | growth inhibition
21 | O=C1OC(c2ccccc2)N/C1=C\c1ccc2c(c1)OCO2 (stereo not given) | 24%
22 | CCOc1c(N=Nc2ccc(Cl)cc2)c(-c2ccccc2)nn1C(=S)S | 92% (active)
23 | BrCN(CBr)c1ccc2c(c1)Cc1cc(Br)ccc1-2 | 1%
24 | COc1cc(NCCCCCCCC2CCCCN2)c2ncccc2c1 (stereo not given) | 98% (active)
25 | Cc1cc(Br)cc(C)c1NC(=O)C(=O)C(C(=O)c1ccc2ccccc2c1)C1OC(=O)c2ccccc21 (stereo not given) | 11%
26 | O=Cc1cc2c(s1)C(=O)c1sccc1C2=O | 99% (active)
27 | C=C1CC2(CC(C(C)C)CCC2C)OC1=O (stereo not given) | 54%
28 | CCSC(=Nc1nc2ccc(NC(C)=O)cc2s1)SCC | 97% (active)
29 | CCOc1ccc2c(c1)n([O-])c1cc(Br)ccc1[n+]2=O | 95% (active)
30 | CCCCC(CCCC)=NNC(=S)SC | 79% (active)
31 | COc1ccc2c(c1)CCc1c(CO)c(COC(=O)NC(C)C)n(C)c1-2 | 92% (active)
32 | CSc1cc2c(cc1N)Cc1ccccc1-2 | 30%
33 | O=C1C=C(c2ccccc2)OC(c2ccccc2)C1 (stereo not given) | -37%
34 | CCOc1ccc2nc([NH-])sc2c1.CCOc1ccc2nc([NH-])sc2c1.[Cl][Pt+2][Cl] | 15%
35 | Cc1nc2c(Cl)nc(Cl)nc2s1 | 97% (active)
36 | Cc1cc(O)n(Cc2ccccc2)c(=O)c1 | 33%
37 | NCCC1=CCCCC1 | 98% (active)
38 | CCOC(=O)/C(=C\n1c(=O)sc2ccccc21)C(=O)c1ccccc1 | 64%
39 | Cc1ccc(S(=O)(=O)Nc2ccccc2C=O)cc1 | 63%
40 | CC1COC(c2cn[nH]c2C(N)=O)C1O (stereo not given) | 14%
